84 compounds from PubChem BioAssay AID2234 (The Scripps Research Institute Molecular Screening Center, 2010) can be followed below.

Molecules are shown by their SMILES. About 480 (0.15%) of roughly 320,000 compounds were called active. Cut-off read from the data, not from the text of the source: active = inhibition above about 33%; inactive = the rest. What follows is part of a selection rich in actives, with near analogues and random picks from the rest.

For the assay, the target named is Lytic switch protein BZLF1 (Epstein-Barr virus (strain B95-8)) (UniProt P03206). Nature of the assay: Zta-DNA interaction blockers, Epstein-Barr virus – biochemical, fluorescence polarization, single concentration, counter-screen for EBNA-1 inhibitor project, primary screen (AID 2234). The conditions noted are these: ZTA-DNA binding, at 11 µM, active compounds read high.
Sequence of Lytic switch protein BZLF1 (Epstein-Barr virus (strain B95-8)) (P03206 whole entry, looked up): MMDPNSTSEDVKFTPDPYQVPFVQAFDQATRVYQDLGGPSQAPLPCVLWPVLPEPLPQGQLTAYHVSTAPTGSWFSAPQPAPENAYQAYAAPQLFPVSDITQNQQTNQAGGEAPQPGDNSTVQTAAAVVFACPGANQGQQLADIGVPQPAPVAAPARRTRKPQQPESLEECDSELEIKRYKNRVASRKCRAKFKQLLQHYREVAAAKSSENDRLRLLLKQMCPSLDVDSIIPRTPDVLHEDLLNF
For `CC(C)(C)C(=O)COC(=O)c1cc(S(=O)(=O)N2CCCCC2)ccc1N1CCOCC1`, the inhibition was -4.54% (inactive).
For the compound `CC(=O)c1sc2nc(SCC(=O)N3CCCCC3)[nH]c(=O)c2c1C`, the inhibition is -1.4% (inactive).
The same measure for `O=C(CSc1nc(C2CC2)nc2ccccc12)Nc1cccc(O)c1`: -4.91% (inactive).
As to `COCCOC(=O)C1=C(C)NC(=O)NC1c1cc2c(cc1Br)OCO2` (centres undefined), the inhibition was -2.42% (inactive).
Take `O=C(O)C1CCCN1C1=NS(=O)(=O)c2ccccc21` (centres undefined): the inhibition was 9.03% (inactive).
The same measure for `CCCC(C)C(=O)Nc1ccc(NC(C)=O)cc1` (centres undefined): -5.74% (inactive).
The same measure for `COc1ccc(C)cc1NC(=O)CN1c2cccc3cccc(c23)S1(=O)=O`: -1.52% (inactive); for `O=C(N/N=C/c1cccc2cccnc12)[C@H]1C[C@@H]1c1ccccc1`: -1.05% (inactive).
For the compound `COc1cc(C(=O)NNC(=O)CN2C(=O)NC3(CCCC3)C2=O)cc(OC)c1OC`, the inhibition is 7.35% (inactive).
The result for `O=C(OCC1OC(Oc2ccc(O)cc2)C(O)C(O)C1O)c1ccccc1` (centres undefined) reads -3.45% (inactive); that for `COc1cc(C2C(C(=O)c3cccs3)=C(O)C(=O)N2CCN2CCOCC2)ccc1OCCC(C)C` (centres undefined), -2.28% (inactive).
For `C#CCOCCOCCOCCNc1nc(N2CCN(C(=O)CCCCCCCCCCNC(=O)Cn3cc(CCCCCN)nn3)CC2)nc(N2CCN(C(=O)CCCCCCCCCCNC(=O)[C@H](CO)n3cc(CCCSC)nn3)CC2)n1`, the inhibition was 24.8% (inactive).
The result for `CC[N+](C)(CC)CCC[n+]1c(-c2ccccc2)c2cc(N)ccc2c2ccc(N)cc21` reads 76.6% (active); that for `Cc1ccc2c(c1)N(CC(=O)N1CCOCC1)C(=O)CO2`, -24.9% (inactive); that for `Cc1cc(C(=O)Nc2ccc(C)c(S(=O)(=O)N3CCOCC3)c2)c2ccccc2n1`, -3.91% (inactive).
The result for `Cc1c(C(=O)c2cccc([N+](=O)[O-])c2)c2ccccn2c1CCC#N` reads -12.6% (inactive); that for `Cc1ccc(-c2nc3ccccc3[nH]2)cc1N`, -1% (inactive); that for `CCn1c(C)nc2cc(C(=O)NNS(=O)(=O)c3ccc(C)cc3C)ccc21`, -11% (inactive).
For the compound `O=C(CNS(=O)(=O)c1ccc(Br)s1)N1CCN(C(=O)c2ccco2)CC1`, the inhibition was 0.26% (inactive).
Take `FC(F)(F)c1ccc2c3n(nc2c1)CCN=C3c1ccc(Cl)cc1`: the inhibition was 0.92% (inactive).
The same measure for `CCCN1CCN(C(=O)CCCNC(=O)c2ccc(Cl)cc2)CC1`: 1.38% (inactive).
Consider `COc1ccc(C(=O)NCCn2nc(C)cc2C)cc1OC1CCN(C(C)=O)CC1`, for which the inhibition is -1.11% (inactive).
The same measure for `COC(=O)c1ccc(NC(=O)CSc2nnc(Cc3cccn3C)n2-c2ccc(F)cc2)cc1`: 11.4% (inactive).
On to `COc1ccc(N2CCN(C3CCCCC3NS(=O)(=O)c3ccccc3)CC2)cc1` (centres undefined), for which the inhibition is -13.4% (inactive).
The same measure for `O=C(NCCCN1CCOCC1)c1ccc2c(c1)N(Cc1cccc(F)c1)C(=O)c1ccccc1S2`: -13.9% (inactive).
The same measure for `CC(C)N(C(=O)Cn1cc(S(=O)(=O)CC(=O)N2CCOCC2)c2ccccc21)C(C)C`: -2.48% (inactive); for `CCc1c(C)nc(N)n2c(SCC(=O)NC3CCCCC3)nnc12`: -21.8% (inactive).
The same measure for `CCCCC(C(=O)NC(C)(C)C)N(Cc1ccccc1)C(=O)c1snc(C(N)=O)c1N` (centres undefined): -11.4% (inactive); for `CCn1c(O)c2ccc(C(=O)N=NC(=O)c3cccnc3)cc2c1O`: -7.57% (inactive); for `CN1C(=O)/C(=C/c2ccc(C(=O)NC3CCCC3)cc2)Oc2ccccc21`: -2.56% (inactive).
Regarding `CCCC(C)n1[nH]c(=O)c2c(C)cc(C)nc21` (centres undefined), the inhibition is 11.1% (inactive).
For `COc1ccc(/C=C/CN2CCCC(C(=O)c3cc(F)ccc3F)C2)cc1` (centres undefined), the inhibition was -3.1% (inactive).
The same measure for `NC(=O)C1CCN(C(=O)c2ccc3c(=O)n(Cc4cccc(Br)c4)c(=S)[nH]c3c2)CC1`: -10.6% (inactive); for `CCc1cccc(NC(=S)N(CCN(C)C)C2CCN(C(C)C)CC2)c1`: -6.22% (inactive); for `O=C(NC1CCCCC1)N1CCc2[nH]c3ccccc3c2C1`: -20.7% (inactive).
The same measure for `COc1cc(C2/C(=C(\O)c3ccc4c(c3)CC(C)O4)C(=O)C(=O)N2c2nnc(C)s2)cc(OC)c1OC` (centres undefined): -16.7% (inactive); for `O=S(=O)(c1cccc(-c2nnc(SC(F)F)n2-c2ccccc2)c1)N1CCCCC1`: -1.62% (inactive).
In the case of `Cc1ccc2c(C)c(C(=O)N3CCN(c4ccncc4)CC3)oc2c1C`, the inhibition was 1.76% (inactive).
The same measure for `CC(C)c1ccc(-c2nn[nH]n2)cc1`: -11.4% (inactive).
The result for `CC(NC(=S)NNS(=O)(=O)c1ccc(C(C)(C)C)cc1)c1ccccc1` (centres undefined) reads -5.57% (inactive).
On to `COC(=O)C1CCN(C(=O)c2cc(=O)[nH]c3ccccc23)CC1`, for which the inhibition is -3.43% (inactive).
The result for `O=C(NCc1ccccc1CN1CCCC1)c1cccc(S(=O)(=O)Nc2ccc(F)cc2)c1` reads 3.93% (inactive); that for `COc1cc(-c2nnc(Cn3cc(C(F)(F)F)ccc3=O)o2)cc(OC)c1OC`, 5.1% (inactive); that for `C#CCOCCOCCOCCNc1nc(N2CCN(C(=O)CCCCCCCCCCNC(=O)[C@H]([C@@H](C)CC)n3cc(CCCCN=C(N)N)nn3)CC2)nc(N2CCN(C(=O)CCCCCCCCCCNC(=O)[C@H](CO)n3cc(CCCSC)nn3)CC2)n1`, 134% (active).
With `O=C(NCC(=O)N1CCC2(CC1)NCCc1[nH]cnc12)c1ccc(Br)cc1`, the inhibition is -4.85% (inactive).
Regarding `CC(C(=O)N(C)CC(=O)Nc1ccccc1C(F)(F)F)N1C(=O)c2ccccc2C1=O` (centres undefined), the inhibition was -0.42% (inactive).
The same measure for `O=C(COC(=O)c1ccc(S(=O)(=O)Nc2ccccc2)cc1)NCC1CCCO1` (centres undefined): 1.03% (inactive).
On to `O=C(/C=C/c1cc2c(cc1Br)OCO2)NCc1ccc(Cl)cc1`, for which the inhibition was -6.35% (inactive).
Turning to `CCC(C)(C)n1nnnc1C(c1cccs1)N1CCN(c2nc3ccccc3s2)CC1` (centres undefined), the inhibition was 4.48% (inactive).
The same measure for `Cc1cc(NC(=O)CS(=O)(=O)c2cn(C)c3ccccc23)no1`: 3.47% (inactive).
The same measure for `CN(C(=O)CN1C(=O)CCSc2ccc(S(=O)(=O)N3CCCC3)cc21)c1ccccc1`: 4.65% (inactive).
The result for `Cc1ccccc1CSc1nnc(-c2ccccn2)n1N` reads -11.1% (inactive); that for `CCOc1ncccc1C(=O)OCC(=O)N1c2ccccc2CC1C` (centres undefined), 6.32% (inactive).
For `CCOC(=O)CNc1nc(Cl)nc(Nc2ccccc2)n1`, the inhibition is 3.82% (inactive).
The same measure for `O=C(c1cccc(-n2cccc2)c1)N1CCN(S(=O)(=O)c2ccc(F)cc2)CC1`: -25.8% (inactive).
The same measure for `Cn1cnc2c1c(=O)n(Cc1c(Cl)cccc1Cl)c(=O)n2C`: -29.3% (inactive); for `Clc1ccc(-n2nnnc2CN2CCCCC2)cc1Cl`: 7.74% (inactive).
The same measure for `Cc1ccc(OCC(=O)Nc2ccccc2C(=O)NC2CC2)cc1C`: 1.2% (inactive); for `COc1ccc(C(=O)C2CCCN(C(=O)c3cnsn3)C2)c(C)c1` (centres undefined): -0.75% (inactive); for `O=C(O)Cc1csc(NC(=O)CSc2nnnn2-c2ccc(O)cc2)n1`: 2.08% (inactive).
As for `CN1/C(=c2/s/c(=C3/C(=O)N(c4ccccc4)NC3=Nc3ccccc3)n(C)c2=O)C(C)(C)c2ccccc21`, the inhibition is 7.42% (inactive).
With `COc1ccccc1CNS(=O)(=O)c1c(C)[nH]c(C)c1C(=O)N1CCCCC1`, the inhibition was -3.2% (inactive).
For the compound `COc1ccc(C(C(=O)NCC2CCCO2)N(C(=O)Cn2nnc3ccccc32)c2ccc(NC(C)=O)cc2)cc1OC` (centres undefined), the inhibition was -7.72% (inactive).
The same measure for `CC1(C)O[C@@H]2CC3C4C[C@H](F)C5=CC(=O)C=CC5(C)C4C(O)CC3(C)[C@]2(C(=O)CO)O1` (some centres undefined): 3.09% (inactive); for `Cc1cccc(-n2cnc(C(=O)Nc3cccnc3)c2)n1`: -4.78% (inactive); for `COC(=O)C1CCCCN1C(=O)c1ccc(OC2CCN(C(C)=O)CC2)c(OC)c1` (centres undefined): 5.86% (inactive).
Consider `C#CCOCCOCCOCCNc1nc(N2CCN(C(=O)CCCCCCCCCCNC(=O)[C@H](CCCCN)n3cc(C)nn3)CC2)nc(N2CCN(C(=O)CCCCCCCCCCNC(=O)[C@H](CO)n3cc(CCCSC)nn3)CC2)n1`, for which the inhibition is 12.7% (inactive).
Turning to `Cc1ccccc1CN1C(=O)c2ccccc2Sc2ccc(C(=O)NCCCN3CCOCC3)cc21`, the inhibition is 5.14% (inactive).
Consider `CCN1C(=NCC(C)C)N[C@@H](CCc2ccccc2)[C@H](C(=O)NCC(C)C)[C@H]1C`, for which the inhibition is -17.1% (inactive).
The same measure for `Cc1cc(/C=N/NC(N)=O)c(C)n1C1CCCCC1`: 15.4% (inactive); for `CN1CCN(CCCNC(=O)c2ccc(/C=C3\Oc4ccccc4N(Cc4ccc(Cl)cc4)C3=O)cc2)CC1`: 45.5% (active).
The same measure for `CC(C)C(=O)Nc1nnc(SCC(=O)N2C(C)CCCC2C)s1` (centres undefined): -5.72% (inactive).
The result for `CN1C(=O)/C(=C/c2ccco2)SC1=Nc1cccc(C(=O)O)c1` reads 34% (active).
`COc1ccccc1P(=O)(c1ccccc1)c1ccccc1NC(C)=O` (centres undefined): the inhibition was 6.44% (inactive).
The result for `COc1ccc(-c2c(C)nn3c(N4CCC(C(=O)N5CCCCC5)CC4)cc(C)nc23)cc1OC` reads 6.7% (inactive); that for `COc1ccccc1C(=O)Nc1ccc(OCC(=O)N2CCCCC2)cc1`, -10.8% (inactive); that for `COc1ccc(OC)c(NC(=O)CSc2nc(N)c(-c3ccccc3)c(=O)[nH]2)c1`, -8.96% (inactive).
`CCC1CCC/C1=N\NC(=O)c1ccc(Cl)cc1` (centres undefined): the inhibition is 4.98% (inactive).
The result for `CCCCC1N2CC3([N+](=O)[O-])CN1CC([N+](=O)[O-])(C2)C3(C)C` (centres undefined) reads 7.41% (inactive).
Consider `CC(=O)c1c(C)[nH]c(C(=O)OCC(=O)Nc2c(C)cccc2C)c1C`, for which the inhibition was 3.88% (inactive).
On to `CCOc1cc(-c2noc(CCCC(=O)NC3CCCCC3)n2)ccc1OC`, for which the inhibition was -2.96% (inactive).
The same measure for `CCCCS(=O)c1snnc1C` (centres undefined): -5.28% (inactive); for `COc1ccc(S(=O)(=O)/N=C2\C=C(NS(=O)(=O)c3ccccc3)C(=O)c3ccccc32)cc1`: 7.31% (inactive).
In the case of `CC12CCC(=O)N1C(C(=O)NCCN1C(=O)S/C(=C\c3ccccc3F)C1=O)CS2` (centres undefined), the inhibition was -4.27% (inactive).

By inhibition is commonly meant the relative decrease from the control value, in per cent.
